# The list is not random: actives were taken first. Their share in the collection is about 4%.
# TROY NFkB inh: inhibitors of TROY-driven NF-kB signaling, primary screen, Q293 LMP1-TROYcd cells, NF-kB luciferase, uHTS | Q293 LMP1-TROYcd NF-kB luciferase reporter, 4 h | inhibition, % at 10 µM | hit rate 0.98% among 360,000 | AID 1347056, 2019;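 active = compounds whose plate-normalised and pattern-corrected inhibition of the luciferase reporter signal at the single screening dose is 50% or more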
# TWEAK-Fn14 inh: inhibitors of TWEAK-Fn14 signaling, primary screen, luciferase reporter cells, uHTS. TWEAK-stimulated Fn14 reporter cells, luciferase luminescence, 8 h. inhibition, % at 10 µM. hit rate 2% among 360,000. AID 1159606, 2016; in the data active = inhibition above about 50%
# Peg3 prom inh: Peg3 promoter-driven luciferase inhibitors, primary screen, cell-based, HeLa, luciferase luminescence; hit rate 1.7% among 360,000; HeLa PEG-Prom luciferase reporter, overnight; inhibition, % at 20 µM;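 active = inhibition of at least 50% at 20 µM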
# CF NFkB block: inhibitors of PAF-induced NF-kB signaling, primary screen, cell-based, GFP fluorescence, uHTS. KKLEB NF-kB-GFP reporter, GFP fluorescence overnight. inhibition, % at 5 µM. hit rate 0.86% among 360,000. AID 588850, 2011;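 active = at least 50% inhibition at 5 µM, scaled per plate between neutral and stimulator controls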;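 note: PAF is a Pseudomonas aeruginosa culture filtrate used as stimulus; plate controls were PAF-stimulated DMSO wells for no effect and unstimulated DMSO wells for full effect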
# HIF-2a block: HIF-2a reporter inhibitors, primary screen, luminescence, 786-0 RCC cells; 786-0 RCC cells HIF-2a reporter, luciferase luminescence, overnight; AID 624352, 2012; inhibition, % at 18.8 µM; hit rate 0.72% among 360,000;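 active = inhibition of the luminescence signal of 40% or more relative to plate controls, in a single-dose primary screen at 18.75 µM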
# KKLEB tox: cytotoxicity in KKLEB CF airway cells, primary screen, cytotoxicity control for CF NF-kB inhibitor project, cell-based, uHTS, fluorescence assay plates | hit rate 0.36% among 360,000 | KKLEB CF airway cells viability, ATPlite luminescence, overnight; stronger effect = lower value; cells stimulated with P. aeruginosa culture filtrate | AID 602141, 2011 | activity change (cytotoxicity), % at 5 µM;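 active = corrected activity change at or below -50% at 5 µM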
# Active calls of the source: *; nt = not tested or not shown.
SMILES,TROY NFkB inh,TWEAK-Fn14 inh,Peg3 prom inh,CF NFkB block,HIF-2a block,KKLEB tox
COC(=O)[C@]12CCCCC=C1N(CCc1ccc(OC)c(OC)c1)C(=O)[C@H](CC(=O)NCc1ccccc1)C2,nt,nt,nt,nt,6,nt
CSc1ccc(CN2CCC(C)(Oc3ccc(F)cc3)C2)cc1 (centres undefined),-4,-6,-16,-10,3,-15
CC(C)C[C@H]1COc2cccc(N3CCC[C@H]3CO)c2S(=O)(=O)N1,16,6,nt,nt,3,nt
O=C(CN1C(=O)NC2(CCCC2)C1=O)Nc1nc(-c2ccc(F)c(F)c2)cs1,0,-3,6,-14,-14,-12
O=C(NCc1cccnc1)Nc1ccccc1C(F)(F)F,19,-1,11,-10,8,-9
Cc1cc(NC(=O)CSc2nc3c([nH]c4ccccc43)c(=O)n2-c2cccc(C(F)(F)F)c2)no1,nt,-14,24,31,21,-21
O=C(Nc1ccc([N+](=O)[O-])cc1)Nc1nc(-c2ccc(Cl)s2)cs1,54*,67*,69*,48,13,-47
COc1ccccc1N1CCN(C(=S)Nc2ccc3nc(N4CCOCC4)cc(C)c3c2)CC1,37,52*,-8,20,-13,-17
CC(C)COCc1ccc(O)c2ncccc12,-18,6,55*,2,21,-1
CCc1oc2ccccc2c1C(=O)c1cc(Br)c(O)c(Br)c1,52*,-29,30,44,5,-30
COc1ccccc1OS(=O)(=O)c1ccc(NC(C)=O)cc1,18,29,2,-8,3,17
COc1ccccc1N/C(N)=N/c1nc(CSc2ccc(C)cc2)cc(=O)[nH]1,14,44,18,-11,0,-1
COc1cc(OC)cc(-c2c(-c3cccs3)c3cc(-c4ccn[nH]4)ccc3n2C)c1,-52,-38,22,-25,13,7
Cc1ccc(NC(=O)c2cc(S(=O)(=O)N3CCc4ccccc43)cn2C)cc1C,9,34,52*,36,25,-20
O=C(Nc1ccc(N2CCN(C(=O)c3ccccc3)CC2)cc1)c1cc2ccccc2o1,70*,91*,72*,-2,-6,10
O=C(Nc1ccccc1)c1cc([N+](=O)[O-])ccc1Cl,-5,7,-1,-20,8,-8
Cc1ccc(NS(=O)(=O)c2c(C(=O)N3CCCCCC3)c(C)n(C)c2C)c(C)c1,19,15,8,0,9,-4
CCC(Sc1nc(C)cc(C)n1)C(=O)Nc1ccc(Cl)cn1 (centres undefined),nt,59*,11,-7,11,6
COc1ccc(-c2nnn(Cc3ccccc3)n2)cc1OC,-12,6,-28,-11,-71,-6
COC(=O)C1=C(C)NC(=O)NC1c1ccc(OC)c(OC)c1 (centres undefined),15,-5,2,3,5,-29
Cc1ccc(S(=O)(=O)c2cc3cc(Br)ccc3oc2=O)cc1,-16,80*,-51,28,15,-6
CCS(=O)(=O)N1CCCC(C(=O)NCCCN2CCCC2=O)C1 (centres undefined),nt,64*,5,0,6,-2
CN(C)c1nc(N)nc(-c2cccnc2)n1,-10,7,2,-3,-5,15
COc1ccc(S(=O)(=O)N2CCC(C)CC2)cc1OC,4,1,2,3,16,2
Cc1cccc(NC(=O)Nc2cccc(C#N)c2)n1,-66,1,-82,16,-307,6
SMILES,TROY NFkB inh,TWEAK-Fn14 inh,Peg3 prom inh,CF NFkB block,HIF-2a block,KKLEB tox
O=C(CSc1nc2nc(-c3cccs3)cc(C(F)(F)F)c2c(=O)[nH]1)Nc1c(F)c(F)c(F)c(F)c1F,57*,66*,39,32,-23,-23
CC(=O)c1c(C(C)=O)c(C)n(NC(=O)c2ccncc2)c1C,nt,53*,-1,-13,14,-1
Cn1c(SCC(=O)NNC(=O)c2ccccc2)nnc1C1CC1,2,-3,4,-7,20,0
COc1ccc(-c2ccc(C(=O)Nc3cccc(NS(C)(=O)=O)c3)c3occc23)c(C)c1,43,59*,17,28,-109,8
Cc1cc(Nc2ccccc2)nn1C(=O)c1ccc(Br)cc1,nt,53*,-94,-4,-10,8
O=C(COC(=O)c1cccnc1)Nc1ccccc1,-8,2,17,3,-3,-2
COc1c(C=O)c2c(c(OC)c1OC)-c1ccc(OC)c(=O)cc1C(NC(C)=O)CC2 (centres undefined),18,11,-16,31,21,-12
CC(C)(C)OC(=O)NCc1ccc(NC(=O)c2nc[nH]c2C(=O)NCCCCNC(=O)c2[nH]cnc2C(=O)Nc2ccc(CNC(=O)OC(C)(C)C)cc2)cc1,12,5,93*,77*,1,-34
Cc1ccc2nc(-c3ccccc3)nn2c1,62*,94*,43,-17,20,-10
COCCn1c(C)cc(C(=O)COC(=O)c2ccc(Cl)c(S(N)(=O)=O)c2)c1C,10,72*,-126,14,-147,-23
CCCCC1CCC(C(=O)N(CCC(C)C)c2c(N)n(CCCC)c(=O)[nH]c2=O)CC1 (centres undefined),-20,12,98*,-4,13,-1
COc1ccc(NC(=O)Cc2csc(NC(=O)Nc3ccccc3OC)n2)c(OC)c1,-3,20,15,-5,-3,-1
Cc1ccc(S(=O)(=O)N2CCCC2)cc1C(=O)NCCN1CCOCC1,24,13,4,-21,9,16
COc1ccc(C)cc1NC(=O)c1ccccc1NS(=O)(=O)c1ccc(Cl)s1,58*,69*,45,48,-3,-35
Fc1ccc(/C=N/NC(=S)Nc2ccc(Cl)cc2Cl)cc1,-16,-4,10,2,-70,-21
CC1=[N+](C)c2c(ccc3cccnc23)C1(C)C,45,78*,23,14,-21,-1
CC(=O)Nc1c(Br)cc2c(c1Br)C(=O)c1ccccc1-2,-6,27,-5,0,-18,-6
CNC(=S)Nc1ccc([N+](=O)[O-])c(C)c1,-26,68*,-33,17,-35,-13
Cc1ccc(-c2nc3cnccn3c2Nc2c(C)cccc2C)o1,-2,-5,102*,10,6,-7
COc1cccc(CNc2nc(NCc3ccccc3)nc3ccsc23)c1,47,23,64*,20,6,-9

# Screening data deposited in PubChem BioAssay by Sanford-Burnham Center for Chemical Genomics.
